# In PubChem BioAssay (NCATS):
# Records with an inconclusive call do not appear. A number with no mark means an inactive call. Calls of active or inactive are those of the source. Calls come from the whole dose curve; as a rule, active = well fitted cell-killing curve with a large enough effect; inconclusive = small, poorly fitted or top-dose-only effect, or effect the other way; inactive = no such curve, though single readings can be large or run the other way.
# Test: Quantitative High-Throughput drug screen in 47 multiple myeloma cell lines against the NCATS MIPE library collection: U266_ATCC cell viability assay (AID 1919864); note: nearly all actives have a fitted effect of over 35% in size;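 for viability (% of DMSO control): 0% = media-only wells without cells and 100% = DMSO-only wells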
# Settings: U266 myeloma viability, CellTiter-Glo ATP luminescence, 48 h; series mostly up to 45.8 µM
# In short: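 Cells were exposed to library compounds for 48 hours, after which ATP was measured by CellTiter-Glo. Signal was taken as median relative luminescence units.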
# Potency is the fitted concentration of half-maximal effect.
Compound,Potency,viability (% of DMSO control)
CC(C)(O)c1cc2nc(-c3cnc(N)nc3)nc(N3CCOCC3)c2s1,0.105 µM (active),–
CN[C@H]1CCc2cc(OC)c(OC)c(OC)c2-c2ccc(OC)c(=O)cc21,0.0066 µM (active),–
CN1CC[C@@H](c2c(O)cc(O)c3c(=O)cc(-c4ccccc4Cl)oc23)[C@@H](O)C1,0.166 µM (active),–
Cc1[nH]c2ccccc2c1CCNCc1ccc(C=CC(=O)NO)cc1,0.132 µM (active),–
Cc1cc(Nc2cc(N3CCN(C)CC3)nc(C=Cc3ccccc3)n2)n[nH]1,38.2 µM (active),–
CC(C)[C@H](C(=O)Nc1ccc(C(=O)NO)cc1)c1ccccc1,0.935 µM (active),–
Nc1ccn([C@@H]2O[C@H](CO)[C@H](O)C2(F)F)c(=O)n1,14.8 µM (active),–
CN(C)c1nc(Cc2ccc(NC(=O)c3ccc4ccccc4c3)cc2)nc(Cl)c1CC(=O)O,inactive,–
Cc1ccc(CN2CCNCC2)cc1NC(=O)CNc1ccc(F)c(F)c1,29.6 µM (active),–
CCC1=C[C@@H]2CN(C1)Cc1c([nH]c3ccccc13)[C@@](C(=O)OC)(c1cc3c(cc1OC)N(C)[C@@H]1[C@@](O)(C(=O)OC)[C@H](OC(C)=O)[C@]4(CC)C=CCN5CC[C@]31[C@@H]54)C2,14.8 µM (active),–
CCCCN1CCC(CNC(=O)c2c3n(c4ccccc24)CCCO3)CC1,4.69 µM (active),–
O=C(CCCCCCC(=O)Nc1ccc([C@H]2O[C@@H](CSc3nc(-c4ccccc4)c(-c4ccccc4)o3)C[C@@H](c3ccc(CO)cc3)O2)cc1)NO,13.2 µM (active),–
Nc1ccc(S(=O)(=O)Nc2ncccn2)cc1,inactive,–
CC(=O)Nc1sc2c(c1-c1nc3ccccc3s1)CNC2,16.6 µM (active),–
COc1cc2ncn(-c3cc(OCc4ccccc4C(F)(F)F)c(C(N)=O)s3)c2cc1OC,18.7 µM (active),–
COc1cc2c(Oc3ccc4[nH]c(C)cc4c3F)ncnc2cc1OCCCN1CCCC1,26.4 µM (active),–
CCCCCN(CCC12CC3CC(CC(C3)C1)C2)C(=O)NCCCc1ccncc1,14.8 µM (active),–
Cc1cn2c(-c3cn[nH]c3)cnc2c(Nc2ccc(C(=O)N3CCNCC3)cc2F)n1,13.2 µM (active),–
COc1c(OCCCN2CCOCC2)ccc2c3n(c(=NC(=O)c4cnc(N)nc4)nc12)CCN3,0.645 µM (active),–
Cc1c(Cn2c(C)nc3c(C(=O)O)cc(N4CCOCC4)cc32)cccc1C(F)(F)F,inactive,–
NCC(=O)Nc1ccc(-n2nc(C(F)(F)F)cc2-c2ccc3c(ccc4ccccc43)c2)cc1,20.9 µM (active),–
COc1ccc(CC2c3cc(OC)c(OC)cc3CC[N+]2(C)CCC(=O)OCCCCCOC(=O)CC[N+]2(C)CCc3cc(OC)c(OC)cc3C2Cc2ccc(OC)c(OC)c2)cc1OC (stereo unspecified),–,135% [at 5.15 µM]
COc1cc(C(=O)NS(=O)(=O)c2ccccc2C)ccc1Cc1cn(C)c2ccc(NC(=O)OC3CCCC3)cc12,18.7 µM (active),–
COC(=O)Nc1ccc(-c2nc(N3CCOCC3)c3cnn(C4CCN(Cc5cccnc5)CC4)c3n2)cc1,18.7 µM (active),–
COc1ccc2c(OCc3nnc4ccc(-c5ccccc5)nn34)ccnc2c1,inactive,–
CCCn1c(=O)c2[nH]c(-c3cnn(Cc4cccc(C(F)(F)F)c4)c3)nc2n(CC)c1=O,inactive,–
